# From PubChem BioAssay (NCATS)
# “And” between values parts separate entries of the source, which are not always exact repeats. Identical values can stand only once. Results filed as inconclusive are left out. A call without a number means that no potency is given here. The source made the active and inactive calls. Unless noted, the call rests on the fitted dose curve; in most records, active means well fitted curve in the direction sought with a large enough effect; inconclusive means small, poorly fitted or top-dose-only effect, or another doubt; inactive means no such curve, though single readings can be large; an effect the other way counts as inactive or inconclusive.
# How the values were obtained:
# [1] = AP1 Signaling Pathway (AID 357; active means well fitted curve in either direction with a large enough effect, not every such curve was filed as active;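 further: ME-180 reporter cells stimulated with EGF at its EC50 level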); details: ME-180 AP-1-bla reporter, EGF-induced, beta-lactamase ratio, 5 h
# Outline: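 Modulation of EGF-driven AP-1 transcription was assessed with a beta-lactamase reporter in ME-180 cells. Compound and EC50 EGF were co-incubated 5 hours at 37 °C before 2.5-hour CCF4 loading at room temperature and dual-emission reading.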
# [2] = NFAT Signaling Pathway (AID 444; active means well fitted curve in either direction with a large enough effect, not every such curve was filed as active;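 further: carbachol stimulus at about its EC50 of 1 µM final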); details: Jurkat NFAT-bla M1, carbachol, beta-lactamase ratio, 5 h
# Outline: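 Jurkat cells carrying an NFAT-driven β-lactamase reporter and co-transfected muscarinic M1 receptor were treated with compound plus carbachol (1 uM final, an EC50 level) for 5 h at 37 °C. CCF4 loading followed for 1 h at RT; 460/530 nm ratio gave %activity.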
# [3] = Stat Signaling Pathway (AID 446; active means well fitted curve in either direction with a large enough effect, not every such curve was filed as active;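 further: ME-180 cervical cancer cells given 40 pM IL-6 alongside compound; SIE-controlled beta-lactamase reporter measured as 460/530 nm FRET emission ratio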); details: ME-180 (cervical carcinoma) SIE beta-lactamase reporter, IL-6 stimulated, 5 h
# Outline: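 Overnight-plated ME-180 cells bearing a STAT Inducible Element beta-lactamase reporter; 5 h co-exposure to compound and 40 pM IL-6; values normalized to 300 pM IL-6 and 125 nM JAK inhibitor controls.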
# [4] = biological target: Glucocorticoid receptor (Homo sapiens) (UniProt P04150); test: GR-GFP Redistribution (AID 450;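 active means compounds whose dose series gives a full or clear partial fitted curve of increased nuclear translocation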; further: potency means the concentration at half of the fitted maximal effect); details: U2OS GR-GFP nuclear translocation, laser cytometry, 2 h
# Sequence of Glucocorticoid receptor (Homo sapiens) (P04150 whole entry, looked up, the tested form may be a part): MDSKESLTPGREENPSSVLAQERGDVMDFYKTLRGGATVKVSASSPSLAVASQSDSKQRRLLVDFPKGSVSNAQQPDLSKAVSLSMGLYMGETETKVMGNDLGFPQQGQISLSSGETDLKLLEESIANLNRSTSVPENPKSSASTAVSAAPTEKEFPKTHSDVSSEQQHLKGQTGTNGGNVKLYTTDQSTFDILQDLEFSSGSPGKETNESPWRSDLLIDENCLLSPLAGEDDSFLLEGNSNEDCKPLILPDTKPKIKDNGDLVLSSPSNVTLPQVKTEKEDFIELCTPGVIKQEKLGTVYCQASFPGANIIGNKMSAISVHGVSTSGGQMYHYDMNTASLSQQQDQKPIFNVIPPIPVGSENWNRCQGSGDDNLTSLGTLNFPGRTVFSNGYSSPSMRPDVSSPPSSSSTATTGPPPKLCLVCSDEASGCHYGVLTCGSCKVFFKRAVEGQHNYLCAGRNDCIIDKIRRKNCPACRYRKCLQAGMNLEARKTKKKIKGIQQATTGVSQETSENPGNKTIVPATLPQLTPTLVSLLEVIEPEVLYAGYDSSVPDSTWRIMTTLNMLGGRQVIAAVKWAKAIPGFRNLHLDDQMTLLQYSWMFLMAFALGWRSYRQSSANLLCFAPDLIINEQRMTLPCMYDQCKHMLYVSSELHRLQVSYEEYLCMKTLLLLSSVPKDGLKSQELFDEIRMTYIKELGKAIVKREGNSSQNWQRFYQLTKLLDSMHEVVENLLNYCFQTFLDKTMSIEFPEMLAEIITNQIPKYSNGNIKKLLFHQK
# [5] = biological target: Glucocorticoid receptor (Homo sapiens) (UniProt P04150); test: GR-EFC Redistribution (AID 451; calls by dose curve; further: potency means the concentration at half of the fitted maximal effect); details: CHO-K1 GR-EFC translocation, beta-gal luminescence, 2 h
# Outline: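 CHO-K1 cells stably expressing nuclear-localized β-gal enzyme acceptor and GR fused C-terminally to the enzyme donor fragment; ligand-driven nuclear translocation restores β-gal by complementation. Compounds titrated up to 46 uM final, 2 h at 37 °C; luminescence read.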
# [6] = biological target: 3',5'-cyclic-AMP phosphodiesterase 4B (Homo sapiens) (UniProt Q07343); test: qHTS Assay for Inhibitors of PDE-IV (AID 607; active means well fitted activation curve with a large enough effect in the main read-out, with a control signal flat, not every such curve was filed as active); details: HEK293 ACTOne CNG channel cells, membrane potential fluorescence; series mostly up to 22.9 µM
# Sequence of 3',5'-cyclic-AMP phosphodiesterase 4B (Homo sapiens) (Q07343 whole entry, looked up): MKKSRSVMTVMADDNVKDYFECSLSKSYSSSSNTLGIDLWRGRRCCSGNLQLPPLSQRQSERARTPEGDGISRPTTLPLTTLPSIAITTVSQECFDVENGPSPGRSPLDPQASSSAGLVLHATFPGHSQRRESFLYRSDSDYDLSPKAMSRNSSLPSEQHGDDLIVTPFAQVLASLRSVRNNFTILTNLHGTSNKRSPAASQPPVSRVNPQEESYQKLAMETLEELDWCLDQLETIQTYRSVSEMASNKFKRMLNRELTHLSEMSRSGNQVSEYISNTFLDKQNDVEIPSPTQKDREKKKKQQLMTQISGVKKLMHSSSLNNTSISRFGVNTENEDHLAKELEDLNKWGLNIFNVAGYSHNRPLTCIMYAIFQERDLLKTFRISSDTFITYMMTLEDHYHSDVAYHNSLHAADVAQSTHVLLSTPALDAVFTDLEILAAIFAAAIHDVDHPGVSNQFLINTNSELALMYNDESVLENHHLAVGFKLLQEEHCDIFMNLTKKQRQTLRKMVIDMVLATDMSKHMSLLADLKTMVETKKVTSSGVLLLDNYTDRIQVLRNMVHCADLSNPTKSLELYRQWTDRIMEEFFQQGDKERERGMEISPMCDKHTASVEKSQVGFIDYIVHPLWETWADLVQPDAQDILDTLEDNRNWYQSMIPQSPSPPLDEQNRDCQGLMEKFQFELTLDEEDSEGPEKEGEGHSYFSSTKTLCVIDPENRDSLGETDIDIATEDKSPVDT
# Outline: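 Live HEK293 cells with a modified cyclic nucleotide-gated (CNG) channel report intracellular cAMP via membrane-potential dye fluorescence (ex 535/em 590 nm). Endogenous PDE-IV was targeted. Compounds were tested at up to 22.9 uM final; RO 20-1724 100 uM served as control.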
# [7] = qHTS Assay for Identification of Small Molecule Agonists for Thrombopoietin (TPO) Signaling Pathway (AID 917); details: TPO signaling pathway reporter cells, agonist qHTS, stimulated with TPO at its EC50; series mostly up to 38.5 µM
# Outline: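 Ba/F3 (mouse) + hTPO receptor + GpIIb-promoter luciferase; IL-3 withdrawn overnight; compound + 26 pM TPO (EC50), 24 hrs, 37 C, 5% CO2; Steadylite luminescence, 10 min RT.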
# [8] = biological target: Muscarinic acetylcholine receptor M1 (Rattus norvegicus) (UniProt P08482); test: qHTS Assay for Antagonists of Acetylcholine Muscarinic M1 Receptor: Measurement of IP-One Response (AID 944); details: CHO-M1 cells, IP-One HTRF, antagonist mode; series mostly up to 46.1 µM; further: nearly all actives have a fitted effect of over 75% in size
# Sequence of Muscarinic acetylcholine receptor M1 (Rattus norvegicus) (P08482 whole entry, looked up): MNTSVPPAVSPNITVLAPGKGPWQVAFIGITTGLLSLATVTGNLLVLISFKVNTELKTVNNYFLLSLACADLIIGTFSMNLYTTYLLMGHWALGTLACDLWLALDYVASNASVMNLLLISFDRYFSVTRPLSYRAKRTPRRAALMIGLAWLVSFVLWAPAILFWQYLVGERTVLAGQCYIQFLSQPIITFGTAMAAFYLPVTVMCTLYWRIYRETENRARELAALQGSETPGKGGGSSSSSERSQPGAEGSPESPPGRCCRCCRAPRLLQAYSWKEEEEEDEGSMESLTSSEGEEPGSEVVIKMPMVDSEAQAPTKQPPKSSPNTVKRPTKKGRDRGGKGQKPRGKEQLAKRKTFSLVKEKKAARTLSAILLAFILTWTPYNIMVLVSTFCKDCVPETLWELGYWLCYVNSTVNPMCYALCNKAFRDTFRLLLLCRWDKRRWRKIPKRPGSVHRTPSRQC
# Outline: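 Antagonist mode with rat M1 receptor transfected into CHO cells. Compound is added first for 10 min, carbachol at its EC80 follows for 30 min, and lysis reagents then allow TR-FRET detection of accumulated IP1.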
# [9] = biological target: Pyruvate kinase PKM (Homo sapiens) (UniProt P14618); test: qHTS Assay for Activators of Human Muscle Pyruvate Kinase (AID 954; active means well fitted curve in the direction sought with a large enough effect, not every such curve was filed as active); details: purified human muscle pyruvate kinase, luciferase-coupled luminescence, 1 h; series mostly up to 57.5 µM
# Sequence of Pyruvate kinase PKM (Homo sapiens) (P14618 whole entry, looked up): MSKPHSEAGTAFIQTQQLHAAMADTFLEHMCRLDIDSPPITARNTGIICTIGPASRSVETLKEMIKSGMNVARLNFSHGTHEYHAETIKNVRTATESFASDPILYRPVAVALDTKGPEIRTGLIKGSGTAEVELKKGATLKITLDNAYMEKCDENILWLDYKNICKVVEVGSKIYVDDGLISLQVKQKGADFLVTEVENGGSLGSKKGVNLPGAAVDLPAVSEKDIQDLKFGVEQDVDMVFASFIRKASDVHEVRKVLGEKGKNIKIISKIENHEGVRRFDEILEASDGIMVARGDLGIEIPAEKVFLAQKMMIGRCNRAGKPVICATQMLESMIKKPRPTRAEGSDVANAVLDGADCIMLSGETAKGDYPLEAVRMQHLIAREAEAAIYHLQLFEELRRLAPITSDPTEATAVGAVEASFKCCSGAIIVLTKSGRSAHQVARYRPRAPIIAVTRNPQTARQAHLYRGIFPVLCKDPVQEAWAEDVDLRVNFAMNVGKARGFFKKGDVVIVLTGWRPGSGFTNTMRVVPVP
# Outline: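 Screening used highly purified human pyruvate kinase M2 under submaximal activity, with PEP at its Km and ADP below Km. After an hour at room temperature, ATP was read by luciferase luminescence.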
# [10] = biological target: alpha-glucosidase (Oryza sativa, rice) (UniProt Q653V4); test: Counterscreen for Glucocerebrosidase Inhibitors: qHTS Assay for Rice alpha-Glucosidase at pH 5.0 (AID 997); details: rice alpha-glucosidase enzyme activity; series mostly up to 76.9 µM
# Outline: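 Endpoint fluorogenic assay at pH 5.0: compounds (0.7 nM to 77 uM) titrated against 4 nM rice enzyme and 400 uM 4-MU-alpha-glucoside for 20 min at room temperature; NaOH/glycine stop, read ex 365/em 440 nm, Hill-fitted AC50.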
# [11] = qHTS Assay for Lipid Storage Modulators (AID 1519; calls by dose curve); details: Drosophila S3 cells, BODIPY lipid droplet/cell ratio, laser cytometry, cells loaded with oleic acid
# Outline: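 Cells seeded at 5,000 per well were treated with compounds over a concentration series and loaded with oleic acid (400 uM, as added). Lipid droplet fluorescence (488 nm excitation, 500-530 nm channel) was read by laser-scanning cytometry and normalized to 20 uM Triacsin C.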
# [12] = biological target: Ubiquitin carboxyl-terminal hydrolase 1 (Homo sapiens) (UniProt O94782); test: Inhibitors of USP1/UAF1: Pilot qHTS (AID 504865); details: purified USP1/UAF1, Ub-rhodamine cleavage fluorescence; series mostly up to 114 µM;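 further: rhodamine fluorescence freed from ubiquitin-rhodamine substrate followed over time; top concentration of the series differs between compounds; nearly all actives have a fitted effect of over 35% in size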
# Outline: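 1nM USP1/UAF1 + cpd, 15 min RT; start w/ Ub-Rho 150nM final; kinetic FL 480/540 nm, 6 reads q60 s. Buffer 50mM HEPES pH 7.8, 0.5mM EDTA, 1mM TCEP, 0.01% Tween-20, 0.1 mg/ml BSA.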
# [13] = biological target: DNA dC->dU-editing enzyme APOBEC-3G (Homo sapiens) (UniProt Q9HC16); test: qHTS for inhibitors of Vif-A3G interactions: Validation (AID 588379); details: Vif-A3G protein interaction assay; series mostly up to 46.1 µM
# Sequence of DNA dC->dU-editing enzyme APOBEC-3G (Homo sapiens) (Q9HC16 whole entry, looked up): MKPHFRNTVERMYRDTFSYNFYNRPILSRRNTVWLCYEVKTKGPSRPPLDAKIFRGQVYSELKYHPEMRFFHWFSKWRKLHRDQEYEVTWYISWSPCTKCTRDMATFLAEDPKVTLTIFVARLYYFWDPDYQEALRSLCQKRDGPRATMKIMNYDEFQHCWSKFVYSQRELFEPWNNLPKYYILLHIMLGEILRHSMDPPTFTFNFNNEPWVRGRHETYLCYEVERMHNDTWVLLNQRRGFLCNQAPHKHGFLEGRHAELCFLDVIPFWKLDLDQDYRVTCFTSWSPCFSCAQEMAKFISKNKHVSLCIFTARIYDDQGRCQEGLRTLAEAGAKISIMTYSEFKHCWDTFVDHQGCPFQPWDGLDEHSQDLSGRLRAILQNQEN
# Outline: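 Yellow fluorescence (Ex 488, Em 500-530) of Vif-coexpressing HeLa A3G-eYFP cells, scanned by Acumen cytometer, reports blocked A3G degradation. Cells plated at 700/well overnight at 37 deg C before compound addition, then a further overnight compound incubation at 37 deg C.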
# [14] = tested on: Zika virus NS2B-NS3 protease; test: Primary screen GU AMC qHTS for Zika virus inhibitors (AID 1347154); details: Zika NS2B-NS3 unlinked protease, AMC fluorogenic substrate; series mostly up to 54.1 µM; further: nearly all actives have a fitted effect of over 70% in size
# Outline: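 Unlinked Zika NS2B hydrophilic domain/NS3 protease domain noncovalent complex (25 nM final) in 10 mM Tris-HCl pH 8.0, 0.01% Tween 20, with AMC peptide substrate. Fluorescence (ex 340, em 450 nm) change over 15 min, room temperature; percent inhibition fitted to 4-parameter Hill equation.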
# [15] = Counterscreen qHTS for small molecule stabilizers of the endoplasmic reticulum resident proteome: GLuc-NoTag assay (AID 1508627); details: Gaussia luciferase NoTag secretion counterscreen, luminescence, thapsigargin 100 nM for final 4 h; series mostly up to 76.4 µM
# Outline: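 Secreted GLuc lacking the SERCaMP modification is measured in SH-SY5Y cells exposed to compound for 19 h and then to thapsigargin (100 nM, 4 h) to deplete ER calcium; hits retested at 11 concentrations, up to 76.6 uM.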
# [16] = Confirmatory qHTS for small molecule stabilizers of the endoplasmic reticulum resident proteome: Secreted ER Calcium Modulated Protein (SERCaMP) assay (AID 1508628); details: SERCaMP secreted luciferase ER calcium/proteostasis reporter; series mostly up to 76.3 µM; further: nearly all actives have a fitted effect of over 40% in size; further: potency means the concentration at half of the fitted maximal effect
# Outline: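 Reporter secretion upon ER calcium depletion (100 nM thapsigargin, 4 h, 37C) is measured as medium luminescence with coelenterazine, after 16 h compound pretreatment of SH-SY5Y-GLuc-SERCaMP cells; primary at three concentrations up to 38.3 uM, follow-up at 11 (up to 76.6 uM).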
# [17] = Cell Viability qHTS for small molecule stabilizers of the endoplasmic reticulum resident proteome (AID 1508629); details: cell viability counter-screen, 100 nM thapsigargin for final 4 h;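 further: compound exposure about 46 h in total before the viability read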; further: potency means the concentration at half of the fitted maximal effect;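 on max response: human SH-SY5Y neuroblastoma cells carrying the GLuc-SERCaMP reporter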
# [18] = biological target: Mitogen-activated protein kinase 10 (Mus musculus) (UniProt Q61831); test: JNK3 AlphaScreen Assay (AID 530; active means well fitted curve in either direction with a large enough effect, not every such curve was filed as active;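 further: kinase came from lysate of stimulated human HepG2 cells; signal reports phosphorylation of biotinylated GST-cJun 1-79 at Ser73 with 10 µM ATP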); details: JNK3 lysate, c-Jun phosphorylation; series mostly up to 57.1 µM
# Outline: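 Phosphorylation of biotinylated GST-cJun(1-79) at Ser73 is measured by AlphaScreen proximity luminescence. Enzyme is JNK3 in HepG2 lysates activated with interleukin-1beta and tumor necrosis factor alpha; ATP is 10 uM final.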
# [19] = biological target: Guanine nucleotide-binding protein G(i) subunit alpha-1 (Homo sapiens) (UniProt P63096); test: qHTS Assay for Inhibitors of RGS12 GoLoco Motif Activity (Green Fluorophore) (AID 879); details: Galphai1/FITC-RGS12 GoLoco peptide, fluorescence polarization; series mostly up to 57.1 µM;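 further: negative values mean loss of peptide binding seen as reduced polarization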
# Sequence of Guanine nucleotide-binding protein G(i) subunit alpha-1 (Homo sapiens) (P63096 whole entry, looked up): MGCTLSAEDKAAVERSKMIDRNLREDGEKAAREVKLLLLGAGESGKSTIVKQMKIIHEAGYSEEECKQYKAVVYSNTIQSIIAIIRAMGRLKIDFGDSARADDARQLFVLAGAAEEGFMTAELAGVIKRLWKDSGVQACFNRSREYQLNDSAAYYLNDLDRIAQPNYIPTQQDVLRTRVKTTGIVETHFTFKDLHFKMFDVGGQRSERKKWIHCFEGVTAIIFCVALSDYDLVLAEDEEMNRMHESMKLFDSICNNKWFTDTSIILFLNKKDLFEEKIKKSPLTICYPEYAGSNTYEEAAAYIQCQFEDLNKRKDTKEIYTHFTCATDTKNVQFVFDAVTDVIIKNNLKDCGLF
# Outline: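 A drop in FITC polarization marked displacement of the FITC-tagged RGS12 GoLoco peptide (10 nM) from Gαi1 (50 nM). Compounds were incubated 10 min at room temperature in Tris pH 7.5 buffer containing 150 mM NaCl, 0.1 mM GDP and 0.05% NP40; unlabeled peptide titration served as control.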
# [20] = biological target: Pyruvate kinase (Leishmania mexicana) (UniProt Q27686); test: qHTS Validation Assay for Inhibitors of Leishmania Mexicana Pyruvate Kinase (AID 945); details: purified L. mexicana pyruvate kinase, enzyme activity, E451W mutant enzyme; series mostly up to 57.5 µM
# Sequence of Pyruvate kinase (Leishmania mexicana) (Q27686 2-499 E452W): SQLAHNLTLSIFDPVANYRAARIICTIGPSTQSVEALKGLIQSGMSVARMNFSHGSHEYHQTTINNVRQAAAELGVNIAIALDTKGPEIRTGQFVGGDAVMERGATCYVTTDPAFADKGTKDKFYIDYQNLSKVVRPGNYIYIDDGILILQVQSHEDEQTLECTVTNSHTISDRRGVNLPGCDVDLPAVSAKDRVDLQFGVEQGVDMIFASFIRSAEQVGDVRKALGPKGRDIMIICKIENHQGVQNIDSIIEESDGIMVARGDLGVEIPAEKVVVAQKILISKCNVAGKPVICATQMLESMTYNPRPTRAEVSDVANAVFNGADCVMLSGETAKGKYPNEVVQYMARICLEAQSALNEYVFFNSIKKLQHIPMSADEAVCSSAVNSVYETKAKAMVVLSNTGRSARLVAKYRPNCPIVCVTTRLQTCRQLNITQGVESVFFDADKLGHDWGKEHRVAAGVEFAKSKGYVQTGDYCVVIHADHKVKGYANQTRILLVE
# Outline: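 Substrate mix (0.5 mM PEP, 0.1 mM ADP, 7 mM MgCl2, 50 mM KCl, pH 7.2 imidazole) received compound by pin tool, then 0.2 nM LmPYK E451W. After 1 h at room temperature, PKLight was added and luminescence measured.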
# [21] = biological target: Alpha-galactosidase A (Homo sapiens) (UniProt P06280); test: Counterscreen for Glucocerebrosidase Inhibitors: qHTS Assay for Human alpha-Galactosidase at pH 4.5 (AID 992); details: purified enzyme, fluorogenic substrate; series mostly up to 76.9 µM
# Sequence of Alpha-galactosidase A (Homo sapiens) (P06280 whole entry, looked up): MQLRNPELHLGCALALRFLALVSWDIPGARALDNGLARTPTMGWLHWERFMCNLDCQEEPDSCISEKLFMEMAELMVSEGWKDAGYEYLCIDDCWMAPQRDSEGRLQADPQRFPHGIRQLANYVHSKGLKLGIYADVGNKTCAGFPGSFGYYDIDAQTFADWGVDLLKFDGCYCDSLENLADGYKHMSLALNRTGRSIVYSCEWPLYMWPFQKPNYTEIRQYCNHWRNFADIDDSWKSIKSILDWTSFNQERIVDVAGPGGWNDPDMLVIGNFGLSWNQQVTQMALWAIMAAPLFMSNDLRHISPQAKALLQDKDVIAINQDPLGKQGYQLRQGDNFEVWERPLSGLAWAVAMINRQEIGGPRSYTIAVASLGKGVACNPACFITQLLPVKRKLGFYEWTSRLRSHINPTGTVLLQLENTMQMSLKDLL
# Outline: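 Each compound is preincubated briefly with 2 nM enzyme before substrate addition (80 uM); plates then sit 20 min at ambient temperature, are quenched with 1M NaOH/1M glycine, and read fluorometrically.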
# [22] = NCATS anti-infectives library activity on HEK293 viability as a counter-qHTS vs the C. elegans viability qHTS (AID 1745854); details: HEK293 viability counter-screen; series mostly up to 41.8 µM;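 further: HEK293 cells exposed to compounds for 24 hr before the viability read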
# Outline: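 Counter-screen for cytotoxicity: HEK293, 24 hr, 37C, compounds up to 41.7 uM final (a dilution series, 1:5). Readout CellTiter-Glo luminescence, 10 min RT. Digitonin control, 83.3 uM final.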
# [23] = biological target: Cytochrome P450 1A2 (Homo sapiens) (UniProt P05177); test: p450-cyp1a2 (AID 410; calls by dose curve); details: recombinant CYP1A2, luciferin-ME demethylation, luminescence; series mostly up to 57 µM
# Sequence of Cytochrome P450 1A2 (Homo sapiens) (P05177 whole entry, looked up): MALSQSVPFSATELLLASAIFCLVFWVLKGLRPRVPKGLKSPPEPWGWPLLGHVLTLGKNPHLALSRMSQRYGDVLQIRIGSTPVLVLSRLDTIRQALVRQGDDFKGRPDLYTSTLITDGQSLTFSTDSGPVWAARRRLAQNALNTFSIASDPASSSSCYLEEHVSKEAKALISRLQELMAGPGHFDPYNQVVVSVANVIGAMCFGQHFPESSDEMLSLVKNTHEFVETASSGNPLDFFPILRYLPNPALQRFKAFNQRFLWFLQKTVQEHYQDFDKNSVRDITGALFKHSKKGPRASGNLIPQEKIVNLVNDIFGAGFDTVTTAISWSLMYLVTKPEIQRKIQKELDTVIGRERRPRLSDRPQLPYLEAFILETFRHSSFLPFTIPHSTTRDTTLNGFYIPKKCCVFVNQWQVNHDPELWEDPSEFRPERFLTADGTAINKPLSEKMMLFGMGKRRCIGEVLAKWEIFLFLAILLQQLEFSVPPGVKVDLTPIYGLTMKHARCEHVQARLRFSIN
# Outline: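 O-Demethylation of luciferin 6' methyl ether by human CYP1A2 is monitored as luciferase luminescence. Substrate sits at Km (100uM); enzyme is 20nM. Values are scaled to 57 uM furafylline as maximal inhibition.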
# [24] = biological target: Cytochrome P450 3A4 (Homo sapiens) (UniProt P08684); test: qHTS Assay for Activators of Cytochrome P450 3A4 (AID 885); details: recombinant CYP3A4, Luciferin-PPXE luminescence, 60 min; series mostly up to 57.1 µM; further: nearly all actives have a fitted effect of over 65% in size
# Outline: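 Using 20nM recombinant human CYP3A4 in potassium phosphate (200mM), substrate Luciferin-PPXE at 25uM, luminescent luciferin detection followed a 60-min RT NADPH reaction; data scaled to 57 uM ketoconazole.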
structure (smiles),measurement,setting,value
O=C1N=C(O)CN1/N=C\c1ccc(-c2ccc([N+](=O)[O-])cc2)o1,"activity change, negative = inhibition",[1]; at 17.2 µM (top of the series),-13.8% (inactive)
same,"activity change, negative = inhibition",[1]; at 38 µM (top of the series),-14.1% (inactive)
same,"activity change, negative = inhibition",[2]; at 17.2 µM (top of the series),4.77% (inactive)
same,"activity change, negative = inhibition",[2]; at 38 µM (top of the series),-3.36% (inactive)
same,"activity, negative = inhibition",[3]; at 17.2 µM (top of the series),9.37% (inactive)
same,"activity, negative = inhibition",[3]; at 38 µM (top of the series),-4.41% (inactive)
same,Potency,[4],> 46 µM (inactive) and > 20.6 µM (inactive)
same,Potency,[5],> 46 µM (inactive) and > 20.6 µM (inactive)
same,Potency,[6],inactive
same,Potency,[7],inactive
same,Potency,[8],inactive
same,outcome,[9],inactive
same,outcome,[10],inactive
same,"activity change, negative = inhibition",[11]; at 25.7 µM (top of the series),3.41% (inactive)
same,max response,[11]; measured here: cell count channel max response,3.82%
same,max response,[11]; measured here: lipid channel max response,7.61%
same,Potency,[12],inactive
same,Potency,[13],inactive
same,Potency,[14],inactive
same,Potency,[15],inactive
N[C@@H](CCS(=O)O)C(=O)O,Potency,[14],inactive
same,Potency,[15],inactive
same,Potency,[16],inactive
CC(C)ON(C(C(=O)NO)C(C)C)S(=O)(=O)c1ccc(-c2ccccc2)cc1 (configuration not stated),Potency,[14],inactive
same,Potency,[15],inactive
same,Potency,[17],12.6 µM (active)
COc1ccc(CCN(C)CCC[C@@](C#N)(c2ccc(OC)c(OC)c2)C(C)C)cc1OC,"activity change, negative = inhibition",[1]; at 17.2 µM (top of the series),2.2% (inactive)
same,"activity change, negative = inhibition",[1]; at 38 µM (top of the series),10.5% (inactive)
same,"activity, negative = inhibition",[3]; at 17.2 µM (top of the series),-16.1% (inactive)
same,"activity, negative = inhibition",[3]; at 38 µM (top of the series),-6.6% (inactive)
same,Potency,[18],inactive
same,outcome,[19],inactive
same,Potency,[7],inactive
same,Potency,[20],inactive
same,outcome,[9],inactive
same,outcome,[21],inactive
same,outcome,[10],inactive
same,Potency,[13],inactive
same,Potency,[14],inactive
same,Potency,[15],inactive
same,Potency,[16],12.6 µM (active)
same,outcome,[22],inactive
CN(Cc1ccccc1)C(=O)[C@H](Cc1ccc2ccccc2c1)NC(=O)[C@@H]1CCCN1C(=O)Nc1ccccc1[N+](=O)[O-],Potency,[14],inactive
same,Potency,[15],inactive
same,Potency,[16],10 µM (active)
same,max response,[17],12.2% (inactive)
CC(C)C[C@H]1C(=O)N2CCC[C@@H]2[C@]2(O)O[C@](NC(=O)[C@@H]3C=C4c5cccc6[nH]c(Br)c(c56)C[C@H]4N(C)C3)(C(C)C)C(=O)N12,Potency,[23],inactive
same,Potency,[4],> 46 µM (inactive)
same,Potency,[5],> 46 µM (inactive)
same,Potency,[18],inactive
same,Potency,[6],inactive
same,Potency,[24],inactive
same,Potency,[13],inactive
same,Potency,[14],inactive
same,Potency,[15],inactive
same,Potency,[16],10 µM (active)
same,max response,[17],-14.6% (inactive)
